Bioassay records: PubChem BioAssay, National Center for Advancing Translational Sciences (NCATS)
An excerpt weighted towards active compounds, which were near 3% of everything screened.
LDHA block: inhibitors of human lactate dehydrogenase A; P00338; purified LDHA, NADH/diaphorase-resazurin fluorescence; active compounds read low; activity change, % (values are at about 110 or 230 µM); hit rate 0.15% among 480,000; AID 1347041; in the data active means activity change below about -30%; inconclusive means mostly about -25% to -30%;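 further: plate controls were DMSO wells for no effect and wells without enzyme for full effect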
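Remaining NADH was detected by diaphorase (0.133 mg/mL) converting 37 µM resazurin to fluorescent resorufin, read at 0 and 20 minutes. The preceding 5-minute room-temperature reaction used 2 nM LDHA, 0.2 mM sodium pyruvate and 0.06 mM NADH at pH 7.4.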
hERG WT inh: inhibitors of human wildtype KCNH2 potassium channel; hit rate 0.37% among 340,000; U2OS, BacMam KCNH2, thallium flux FluxOr; active compounds read low; activity change, % at 1.84 µM; Q12809;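 active means maximum activity change below -70%; inconclusive means maximum activity change between -70% and -50%; inactive means maximum activity change above -50%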; further: on the % scale 0 is the no-effect control and ±100 the full control effect
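U2OS cells were transduced with wild-type KCNH2 virus (2.03 x 10^8 / mL) for 4 h at room temperature, then cultured overnight at 37 C. Thallium flux was read with FluxOr dye. Rate constants were normalized to DMSO controls.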
Chronic BCR inh: blocks chronic active B-cell receptor signaling | ABC-DLBCL IkBa-CBG/CBR reporter, luminescence ratio, 4 h | Potency, µM (series often up to 46.1 µM), for the others: top-dose activity change, negative = inhibition, hits mostly inhibitors | hit rate 0.05% among 340,000 | AID 493014; active means well fitted inhibition curve with a large enough effect in the signal ratio, with a control signal flat, not every such curve was filed as active; inconclusive means small, poorly fitted or top-dose-only effect, or effect the other way, or a change in a side signal; the % refers to the signal ratio;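 further: potency means the concentration at half of the fitted maximal effect; plate controls were basal doxycycline-induced cells for no effect and cells given 10 µM MG132 for full effect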
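Doxycycline induced both beetle luciferases in TMD8 lymphoma cells; IKK-driven degradation limits the IkappaBalpha-fused green signal, while red luminescence normalises for cell number and nonspecific effects. Compounds tested up to 46 uM, 4 hrs.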
ALOX12 inh: ALOX12 (human) lipoxygenase inhibition | Potency, µM (doses to about 108 µM), for inactives: at the highest dose activity change, negative = inhibition, most hits filed as inhibitors | AID 1671190 | hit rate 1.1% among 580,000 | P18054 | purified 12hLO, xylenol orange hydroperoxide absorbance; active means well fitted inhibition curve with a large enough effect; inconclusive means small, poorly fitted or top-dose-only effect, or another doubt; inactive means no such curve, though single readings can be large or run the other way; further: potency means the concentration at half of the fitted maximal effect; on the % scale 0 is the no-effect control and ±100 the full control effect
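Hydroperoxide product was detected by ferrous iron/xylenol orange as the 573 to 405 nm absorbance ratio. Arachidonic acid at 40 uM (final) was turned over for 30 min at room temperature by 150 nM human 12hLO, pH 7.0 Hepes buffer, after 15 min compound preincubation.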
KCNH2 3.1 inh: inhibitors of human KCNH2 3.1 potassium channel isoform; U2OS KCNH2 3.1, thallium flux FluxOr; active compounds read low; activity change, % (tested at about 1.8 µM); hit rate 0.95% among 340,000;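 active means maximum activity change below -70%; inconclusive means maximum activity change from -70% to -50%; inactive means maximum activity change above -50%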;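 further: thallium influx rate constant from kinetic fluorescence after stimulation buffer; on the % scale 0 is the no-effect control and ±100 the full control effect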
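FluxOr-based Tl+ influx in U2OS cells transduced with KCNH2 3.1 virus; rate constants normalized to DMSO controls.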
ClpP mod: qHTS Assay for Activators of ClpP. ATP-dependent Clp protease proteolytic subunit (Bacillus subtilis (strain 168)), P80244. purified B. subtilis ClpP, FRET peptide cleavage, 20 min. Potency, µM (highest dose often 57.5 µM), for inactives: at the top dose activity change, negative = active. hit rate 1.9% among 340,000. AID 651965, 2013; active means well fitted falling curve with a large enough effect; inconclusive means small, poorly fitted or top-dose-only effect; inactive means no such curve, though single readings can be large or run the other way; further: potency means the concentration at half of the fitted maximal effect; the source files actives as falling curves though it sought activators and does not explain the sign; nearly all actives have a fitted effect of over 65% in size
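ClpP 10 microg/mL final, pH 8 Tris/KCl buffer with BSA, glycerol, Tween-20; compound pinned in; FRET-FV substrate; RT 20 min; Ex320/Em430; ΔFRET vs ADEP 5.8 microM, DMSO, no enzyme.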
Numbers without * were called inactive; ? = inconclusive; . = no result given; [ ] = dose if it differs, or a comment.

SMILES	LDHA block	hERG WT inh	Chronic BCR inh	ALOX12 inh	KCNH2 3.1 inh	ClpP mod
COc1cccc(C(=O)/C(=C/c2ccncc2)c2nc3ccccc3o2)c1	0	.	.	?	.	.
O=C(CCC(=O)c1cccs1)NCCC(=O)Nc1ccc(F)c(Cl)c1	-8	.	.	50µM*	.	.
CC(C)c1ccc(C(=O)O)c(O)c1	0	.	.	-26%	.	.
CCOc1cc(/C=C(\C#N)c2nc3ccccc3[nH]2)ccc1OCc1ccccc1	5	.	.	4%	.	.
CSc1ccccc1NC(=O)c1cccc(F)c1	5	.	.	5%	.	.
Cc1nn(-c2ccccc2)c(C)c1/C=N/NC(=O)c1cc(-c2cccs2)[nH]n1	-4	10	18µM*	3%	-3	-5%
CC(C)(C)c1ccc(-c2c(C#N)c(N)nc3c2CCCC3)s1	-13	-4	0%	0%	-2	32µM*
O=[N+]([O-])c1cc(Br)cc(C=Nc2ccc3c(c2)OCO3)c1O	8	11	9%	35µM*	-8	3%
Cc1ccc(CNC(=O)c2ccc(N3CCC4(CC3)CC(c3ccccc3)=NO4)c(N)c2)cc1	-2	9	6%	-14%	-7	8.9µM*
COc1ccc(/C(O)=C/C(=O)C(=O)Nc2c(C)n(C)n(-c3ccccc3)c2=O)cc1	19	-119*	3%	-24%	31	0%
CCOc1ccc2[nH]c(=O)c(CN(Cc3ccc(C)cc3)C(=O)N3CCCC3)cc2c1	-4	-5	-4%	-12%	0	32µM*
O=C(COc1ccccc1)N1CC[C@H]2CC(=O)N(c3ccccc3)CC[C@H]2C1	.	.	.	15%[176 µM]	.	.
CCc1ccc(-c2cc(C(F)(F)F)on2)cc1S(=O)(=O)Nc1cc(OC)ccc1OC	14	.	.	-24%	.	.
O=C(CCc1nc(CSc2n[nH]c(-c3ccc(Cl)cc3)n2)no1)Nc1ccc2ccccc2c1	3	.	.	-27%	.	.
COc1ccc(-c2sc3ccccc3c2-c2ccc(OCCN3CCCCC3)cc2)cc1	-6	2	0%	-14%	?	28µM*
Cc1cc2nnc(SCC(=O)Nc3cc(S(=O)(=O)N4CCOCC4)ccc3Cl)n2c2ccccc12	-1	6	0%	-6%	4	32µM*
COc1ccc(-c2ccc(CCC(=O)O)n2CC(C)C)cc1	-1	15	?	?	6	32µM*
COc1ccc(/C=N\NC(=O)c2cc(O)c(O)c(O)c2)cc1CN1CCN(c2ccc(F)cc2)CC1	14	-6	?	?	-13	-5%
CCOC(=O)c1cn(CC#N)c2cc(F)c(F)cc2c1=O	4	-70*	3%	2%	-4	.
CCC1CCCN1Cn1cnc2c([nH]c3ccc(C)cc32)c1=O (stereo not given)	-1	4	9%	2%	1	28µM*
COc1ccc(OC)c(S(=O)(=O)Nc2ccccc2SC)c1	-2	11	0%	-23%	-88*	1%
O=C(Nc1nnc(CSCc2ccc(F)cc2)s1)c1cccc([N+](=O)[O-])c1	-2	5	0%	4%	-2	-2%
Cc1ccc(CNc2nc3ccccc3n2C)o1	-2	-3	0%	80%	13	-7%
Nc1nc2c(s1)CCc1ccccc1-2	9	-8	0%	?	-15	-17%
COc1cc(OC)cc(-c2cc3nc4c(c(N5CCN(c6ncccn6)CC5)n3n2)CCCC4)c1	-4	-14	-2%	-5%	-13	35µM*
COc1ccc(C2Nc3ccccc3C(=O)N2c2ccc(F)cc2)cc1CSc1ccccn1 (stereo not given)	-7	-11	-1%	1%	-3	8.9µM*
CCC(Sc1ncnc2c1c(-c1ccccc1)cn2-c1ccc(OC)cc1)C(=O)OC (stereo not given)	-3	1	8%	-20%	-22	32µM*
